Source: PubChem BioAssay (Tox21)
Values without a mark were called inactive. Active and inactive are the calls of the source. Calls come from the whole dose curve; as a rule, active = well fitted curve in the direction sought with a large enough effect in the repeat runs; inconclusive = weak or mixed curves; inactive = flat fitted curve, though single readings scatter.

Assay: qHTS assay to test for compound auto fluorescence at 590 nm (red) in HepG2 cell free culture (AID 720684)
Settings: cell-free medium autofluorescence, red 540/590 nm; series mostly up to 91.3 µM; fluorescence, % of Rose Bengal: at the top concentration
Source text: U.S. Tox21 Program National Center for Advancing Translational Sciences [NCATS] NIH Chemical Genomics Center [NCGC] U.S. Environmental Protection Agency [EPA] National Institutes of Environmental Health Sciences [NIEHS] National Toxicology Program [NTP] U.S. Food and Drug Administration [FDA] Tox21 Assay Overview: Compound auto fluorescence often interferes with screening of the compound library against various biological targets and signaling pathways. Some of these compounds may have fluorophoric properties. Such properties may interfere with the assay outputs resulting in false positives and/or negatives. To decrease such complications and ensure the compound activities are relevant in terms of biological response, the Tox21 10K compound library was screened for auto fluorescence. From the fluorophores used as reporter signals in our screening assays, the auto fluorescence equivalencies of compounds against three fluorophores have been evaluated: Triamterene, Fluorescein and Rose Bengal sodium for blue, green and red fluorescence, respectively. The fluorescence intensities were measured using Excitation/Emission wavelengths at 405/460nm, 485/535nm and 540/590nm for blue, green and red labels, respectively. This assay includes the red fluorescence data.
Tox21 Assay Protocol Summary: 5 uL of culture medium (MEM containing 10% FBS) per well was dispensed into black wall/clear bottom 1536-well plates using a Multidrop Combi Dispenser (ThermoFisher Scientific, Waltham, MA). After 23 nL compound or DMSO vehicle was transferred into assay plate by a pintool work station (Kalypsys, San Diego, CA), fluorescence intensities in the assay plates were measured by an Envision (PerkinElmer, Shelton, CT) plate reader using three labels for measuring blue, green and red fluorescence at […] 460, 535 and 590nm respectively.
% is set by controls: 0 for no effect and ±100 for the full control effect.

| Structure (SMILES) | fluorescence, % of Rose Bengal | outcome |
| --- | --- | --- |
| CC(Cc1ccc2c(c1)OCO2)NO (stereo not given) | 0.11% [at 95.7 µM] | – |
| Oc1cc(Cl)cc(Cl)c1 | -0.306% | – |
| C[N+]1(C)[C@@H]2CC[C@H]1CC(OC(=O)C(CO)c1ccccc1)C2 (stereo not given in full) | – | inactive |
| CCN(CC)C(=S)S | – | inactive |
| Clc1cc(Cl)c(-c2cc(Cl)c(Cl)cc2Cl)cc1Cl | 0.0023% [at 46 µM] | – |
| CC1CN1 (stereo not given) | 0.0481% | – |
| Nc1nc(N)c(N)c(N)n1 | 1.43% | – |
| CCC[CH2][Sn]([CH2]CCC)([CH2]CCC)[O][Sn]([CH2]CCC)([CH2]CCC)[CH2]CCC | 0.0071% [at 3.72 µM] | – |
| CNC(=O)CSP(=O)(OC)OC | -0.0041% | – |
| Clc1c(Cl)c(Cl)c(Cl)c(Cl)c1Cl | -0.0219% [at 3.72 µM] | – |
| Clc1ccc(C(c2ccc(Cl)cc2)C(Cl)Cl)cc1 | – | inactive |
| Nc1c(Cl)c(Cl)c(Cl)c(Cl)c1Cl | -0.646% | – |
| CN(C)C(=S)SSC(=S)N(C)C | – | inactive |
| COP(=S)(NC(C)C)Oc1ccc(C)cc1[N+](=O)[O-] (stereo not given) | -0.0072% | – |
| NC1CCC(CC2CCC(N)CC2)CC1 (stereo not given) | 0.255% | – |
| ClC1=C(Cl)[C@]2(Cl)[C@H]3[C@H]([C@@H]4C=C[C@H]3C4)[C@@]1(Cl)C2(Cl)Cl | – | inactive |
| CCC[CH2][Sn]([CH2]CCC)([O]C(C)=O)[O]C(C)=O | 0.133% | – |
| CSC1=N[C@@](C)(c2ccccc2)C(=O)N1Nc1ccccc1 | 0.0246% | – |
| Nc1nc(N)nc(Cl)n1 | -0.032% | – |
| CNC(=O)O/N=C(\C)C(C)S(C)(=O)=O (stereo not given) | 0.222% [at 920 µM] | – |

| Structure (SMILES) | fluorescence, % of Rose Bengal | outcome |
| --- | --- | --- |
| N#Cc1sc2c(=O)c3ccccc3c(=O)c=2sc1C#N | -0.239% | – |
| CNN | 0.0457% [at 95.7 µM] | – |
| C=CCBr | -0.0798% [at 95.7 µM] | – |
| CCC1COC(Cn2cncn2)(c2ccc(Cl)cc2Cl)O1 (stereo not given) | -0.138% | – |
| O=[N+]([O-])[O-].[Tl+] | 0.131% | – |
| Clc1ccc(C2(Cn3cncn3)OCCO2)c(Cl)c1 | – | inactive |
| ClC1=C(Cl)[C@]2(Cl)[C@@H]3[C@H]4C[C@H]([C@@H]5O[C@H]45)[C@@H]3[C@@]1(Cl)C2(Cl)Cl | – | inactive |
| CCC(C)c1cccc(C(C)CC)c1O (stereo not given) | 0.0601% | – |
| c1csc(-c2ccc(-c3cccs3)s2)c1 | -0.0705% | – |
| CCC1(CC)C(=O)N=C(O)NC1=O | 0.0715% | – |
| Fc1ccc(C(OCCN2CCN(CCCc3ccccc3)CC2)c2ccc(F)cc2)cc1 | 0.0761% [at 46 µM] | – |
| CCOC(=O)CCN(SN(C)C(=O)Oc1cccc2c1OC(C)(C)C2)C(C)C | -0.424% | – |
| O=C(Nc1ccc(F)cc1F)c1cccnc1Oc1cccc(C(F)(F)F)c1 | 0.071% [at 95.7 µM] | – |
| COc1c2c(cc3c1OCO3)CCN(C)C2 | -0.194% [at 18.6 µM] | – |
| S=C=NCCc1ccccc1 | 0.0384% | – |
| CSSC | 0.349% [at 95.7 µM] | – |
| CN | -0.0102% [at 95.7 µM] | – |
| [O-][Cl+3]([O-])([O-])O | 0.0266% [at 95.7 µM] | – |
| Oc1ccc([C@H]2CNCc3c2ccc(O)c3O)cc1O | -0.0264% [at 46 µM] | – |
| O=C1C(Cl)=C(Cl)C(=O)C(Cl)=C1Cl | – | inactive |
